Only some compounds are listed: those with a hit (about 21% of all), similar ones and a draw of the others.
CYP2C9 act – CYP2C9 (human) activation. P11712. recombinant CYP2C9, luciferin-H conversion, luminescence; active compounds read high; factor 1 = untreated enzyme, 0 = blocked. activation factor at 5 µM. 96,000 compounds, 1.4% hits;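 active = activation factor of 2 or more for CYP2C9 at a 5 µM dose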;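 note: 0 = sulfaphenazole-blocked wells and 1 = vehicle-only wells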
Target sequence (P11712 whole entry, looked up): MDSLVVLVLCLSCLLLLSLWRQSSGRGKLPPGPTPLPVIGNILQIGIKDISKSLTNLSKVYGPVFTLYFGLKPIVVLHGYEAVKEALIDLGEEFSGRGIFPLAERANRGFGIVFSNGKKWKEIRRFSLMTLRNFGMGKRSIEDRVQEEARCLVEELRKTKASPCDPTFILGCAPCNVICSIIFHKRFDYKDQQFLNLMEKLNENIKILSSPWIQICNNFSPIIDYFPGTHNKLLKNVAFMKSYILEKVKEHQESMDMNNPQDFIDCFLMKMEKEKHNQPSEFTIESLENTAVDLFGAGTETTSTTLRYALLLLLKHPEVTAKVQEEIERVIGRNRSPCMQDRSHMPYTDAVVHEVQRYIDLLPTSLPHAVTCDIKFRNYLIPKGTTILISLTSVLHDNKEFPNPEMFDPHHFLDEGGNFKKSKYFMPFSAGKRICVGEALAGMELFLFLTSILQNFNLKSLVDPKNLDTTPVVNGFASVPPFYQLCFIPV
CYP2C19 act – activators of human cytochrome P450 2C19; P33261; recombinant CYP2C19, luciferin-H EGE luminescence; active compounds read high; 0 = fully inhibited enzyme, 1 = untreated enzyme; activation factor at 5 µM; 96,000 tested, under 10 active; AID 1025;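 active = activation factor of at least 2 at 5 µM in the primary screen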;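 note: 0 = wells with 2.5 mM tranylcypromine and 1 = vehicle-only wells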
MRP1 act – activates MRP-1. AID 799. H69AR cells + doxorubicin, viability rescue, CellTiter-Glo. viability increase, % at 10 µM. 140,000 compounds, 0.61% hits;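 active = viability gain under doxorubicin at or above a set limit, the compound median plus 3 SD, cut at about 4.7% in these data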;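 note: MRP-1 overexpressing cells given doxorubicin 25 µM after compound pretreatment; 18-22 h compound pretreatment then 72 h with doxorubicin before readout; 0% = doxorubicin-only wells and 100% = vehicle-treated cells without doxorubicin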
MRP reversal – reverses drug resistance mediated by MRP; H69AR cells + 2 uM doxorubicin, CellTiter-Glo, 72 h; differential viability (reversal), % at 10 µM; 85,000 compounds, 0.04% hits; AID 602;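 active = viability drop by adding the cancer drug above about 55%, with treated viability meeting a 40% cutoff, limit read from the data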;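 note: viability without doxorubicin minus viability with 2 µM doxorubicin for each compound; larger differential means the compound sensitizes cells more to doxorubicin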
CYP2C9 inhib – inhibitors of human CYP2C9; P11712; inhibition, % at 5 µM; 96,000 compounds, 20% hits; CYP2C9 Supersomes, luciferin-H conversion, luminescence; AID 777;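 active = blocking of liver enzyme CYP2C9 beyond about 50% at 5 µM, limit read from the data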
CYP2C19 inhib – blocks human cytochrome P450 2C19 | P33261 | CYP2C19 Supersomes, luciferin-H EGE luminescence, 30 min | inhibition, % at 5 µM | 96,000 compounds, 21% hits | AID 778;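 active = CYP2C19 inhibition above a set limit at 5 µM in the primary screen, cut at about 50% in these data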;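 note: plate controls were negative control wells for no effect and 2.5 mM tranylcypromine positive control for full effect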
* hit, by the source's call; · = no result given.

SMILES | CYP2C9 act | CYP2C19 act | MRP1 act | MRP reversal | CYP2C9 inhib | CYP2C19 inhib
O=C(c1ccco1)N1CCN(c2ncnc3c2oc2ccccc23)CC1 | 0.7 | 0.4 | -2 | 6 | 30 | 62*
NCc1ccc(-c2nc3ccccc3o2)cc1 | 0.3 | 0 | · | 5 | 70* | 98*
COc1cc(OC)cc(-c2cc(N)n(S(=O)(=O)Cc3ccccc3)n2)c1 | 0.1 | 0.6 | -2 | 2 | 87* | 43
COC(=O)c1ccc(NC(=O)CSC2=Nc3ccccc3C3CC=NN23)cc1 (stereo not drawn) | 0.3 | 0.3 | -1 | · | 69* | 68*
COC(=O)c1cc2ccsc2n1Cc1nc(-c2ccc(Cl)cc2)oc1C | 0.1 | 0.5 | -1 | -2 | 89* | 55*
Cc1cc(Cl)ccc1OCC(=O)NC1CCCC1 | 0.3 | 0 | 0 | 29 | 67* | 98*
CCn1c(COc2ccc(C)cc2)nnc1SCC(=O)Nc1cc(OC)ccc1OC | 0.5 | 0.1 | 4 | -18 | 48 | 90*
O=[N+]([O-])c1ccccc1S(=O)(=O)n1nnc2ccccc21 | · | · | 1 | · | · | ·
O=C(CCC(=O)c1cccs1)Nc1ccccc1F | 0.9 | 0.5 | 0 | 0 | 13 | 52*
Cc1c(C(=O)Nc2ccc(F)cc2)oc2ccc(S(=O)(=O)N3CC(C)CC(C)C3)cc12 (stereo not drawn) | 0.4 | 1 | -2 | 1 | 58* | -4
CO[C@@]1(NC(=O)CSCC#N)C(=O)N2C(C(=O)O)=C(CSc3nnnn3C)CS[C@@H]21 | · | · | -2 | -9 | · | ·
C/C(=N\OCC(=O)Nc1c(C)cc(C)cc1C)c1ccc2c(c1)OCCO2 | · | · | -2 | · | · | ·
CC1(C)NC(=O)N(CC(=O)OCC(=O)Nc2cc(S(=O)(=O)N3CCCCC3)ccc2Cl)C1=O | · | · | -3 | · | · | ·
CCOc1ccc(-n2cnnn2)cc1S(=O)(=O)N1CCCCC1 | 1.3 | 1.1 | -1 | 2 | -28 | -14
CCN(CC)C(=O)CSc1nc2ncc(Cl)cc2[nH]1 | 0.6 | 0.5 | 0 | · | 42 | 52*
Cc1ccccc1NC(=O)OCc1cccnc1Sc1ccc(Cl)cc1 | 1.2 | 1.1 | -1 | · | -19 | -14
COc1cc2c(cc1NC(=S)Nc1cccc(C(F)(F)F)c1)oc1ccccc12 | 0.2 | 0.3 | -5 | -33 | 79* | 70*
CCN(CC)c1ccc(NC(=O)c2cccc(OC)c2)c(C)c1 | 2.5* | 1 | -3 | -26 | -150 | -3
Cc1ccc(CN2CCN(c3ccccn3)CC2)s1 | 0.5 | 0.1 | 1 | -1 | 50* | 90*
O=C(C1CCN(S(=O)(=O)c2ccc(F)cc2)CC1)N1CCOCC1 | 1.1 | 0.8 | 1 | 11 | -8 | 20
O=C(CSc1ncn[nH]1)Nc1ccccc1Sc1ccccc1 | 0.5 | 0.1 | 4 | · | 45 | 87*
COc1cccc(NC(=O)CCCn2c(=O)[nH]c3ccccc3c2=O)c1 | 0.3 | 0.8 | -1 | 7 | 72* | 25
Cn1c(NC(=O)c2cc(Cl)ccc2Cl)cc(=O)n(C)c1=O | 0.8 | 0.7 | -2 | 0 | 16 | 26
O=C(CN1C(=O)CC(c2ccco2)Sc2ccccc21)Nc1ccc2c(c1)OCCO2 (stereo not drawn) | 0.5 | 0.1 | -4 | · | 49 | 88*
Brc1ccccc1-c1csnn1 | · | · | 2 | · | · | ·
SMILES | CYP2C9 act | CYP2C19 act | MRP1 act | MRP reversal | CYP2C9 inhib | CYP2C19 inhib
CCOc1ncccc1C(=O)OCC(=O)NCCc1ccc(OC)cc1 | 0.4 | 0.2 | 0 | -4 | 58* | 81*
CCc1ccc(NC(=O)NCCN2CCc3ccccc3C2)cc1 | · | · | -4 | · | · | ·
CCc1ccc(/C=C2\SC(=S)N(CCCC(=O)Nc3ccccn3)C2=O)cc1 | 0.5 | 0.7 | 3 | · | 47 | 26
Cc1ccc(S(=O)(=O)N(CC(=O)NCCSc2ccccn2)c2cc(C)cc(C)c2)cc1 | 0.2 | 0.6 | -2 | · | 79* | 42
COc1ccc(-c2nc(C#N)c(NCCc3ccccc3)o2)cc1 | · | · | -1 | · | · | ·
COc1ccccc1N1CCN(S(=O)(=O)c2c(C)ccc3nsnc23)CC1 | 0.7 | 0.3 | -2 | -2 | 34 | 73*
COCCOC(=O)C1=C(C)N=C2SCCC(=O)N2C1c1cccc(Br)c1 (stereo not drawn) | 0.5 | 0.7 | -1 | -3 | 47 | 30
CCNC(=O)OCC(CC)NC(=O)OCC(C)C (stereo not drawn) | 1.4 | 1 | -2 | 3 | -39 | 4

Source: PubChem (several laboratories)
